Assay results taken from the supplement of paper PMC3334620.
Whole data set: some 33,000 sequences, median “E-score (-0.5 to 0.5)” near -0.04, cut for the highest 2% near 0.36. This excerpt belongs to a sample that is enriched for the highest values.

Each sequence was assayed against T1, Hmlalpha2 (UniProt P0CY09) (assay: PBM E-score (8-mer binding enrichment) (E-score (-0.5 to 0.5)); higher = stronger / more preferred TF binding). Conditions: protein concentration: 200 nM; construct: GST-full length.
T1 sequence: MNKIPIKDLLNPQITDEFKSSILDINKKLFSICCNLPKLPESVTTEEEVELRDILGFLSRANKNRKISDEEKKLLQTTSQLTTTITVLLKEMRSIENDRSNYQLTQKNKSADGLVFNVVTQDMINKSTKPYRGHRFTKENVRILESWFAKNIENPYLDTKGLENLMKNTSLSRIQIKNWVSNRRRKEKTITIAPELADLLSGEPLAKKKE
In short: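 Universal all-10-mer Agilent arrays, double-stranded by primer extension on fresh or once-stripped slides, were probed with about 100-200 nM GST-tagged yeast transcription factors made by PURExpress. Fluorescent anti-GST detected bound protein, and masliner normalised the scans. E-scores from the Universal PBM Analysis Suite were given to each ungapped eight-base word pooled with its reverse complement.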
In the case of CCAACCTC, the “PBM E-score” value is reported as -0.128. CGACATAG was tested, and the “PBM E-score” value was 0.139. With ATACACGA the “PBM E-score” value was 0.432. For GCTGCAGC, the “PBM E-score” value was -0.305. In the case of AACACAAT, the “PBM E-score” value is reported as 0.373. In the case of AGGTTATA, the “PBM E-score” value is reported as 0.0651. With CGACATGA the “PBM E-score” value was 0.319. ACTGTCGC was tested, and the “PBM E-score” value was -0.165. GGATGACC was tested, and the “PBM E-score” value was -0.218. With TAACATTA the “PBM E-score” value was 0.331. For CGCGTGTC, the “PBM E-score” value was 0.262. ATCTTGTG was tested, and the “PBM E-score” value was -0.0105. For TGAATAAA, the “PBM E-score” value was 0.245. CACCGGCG was tested, and the “PBM E-score” value was -0.12. With GGCATGTA the “PBM E-score” value was 0.439. ACATAACA was tested, and the “PBM E-score” value was 0.434. For TACACGAA, the “PBM E-score” value was 0.456. GTTATACA was tested, and the “PBM E-score” value was 0.4. ATGTGTCA was tested, and the “PBM E-score” value was 0.261. With ACATGAAG the “PBM E-score” value was 0.338. In the case of ATGTTTGC, the “PBM E-score” value is reported as 0.166. With CTTTAACA the “PBM E-score” value was 0.363. For TATTACAA, the “PBM E-score” value was 0.416. With GACGGTGA the “PBM E-score” value was -0.192. AGTATACA was tested, and the “PBM E-score” value was 0.322. For CACAGAGA, the “PBM E-score” value was 0.0962. With ACTAAACA the “PBM E-score” value was 0.196. With AGACATGG the “PBM E-score” value was 0.21. With AACGCAGG the “PBM E-score” value was 0.0539. With ACATAGCA the “PBM E-score” value was 0.392. In the case of ATAACCAC, the “PBM E-score” value is reported as -0.0123. With GGTTAAGA the “PBM E-score” value was 0.148. For AAACATCC, the “PBM E-score” value was 0.17. ACATGCCA was tested, and the “PBM E-score” value was 0.397. With GGGGGGCA the “PBM E-score” value was -0.328. For ACACGACT, the “PBM E-score” value was 0.391. In the case of ATATGTGA, the “PBM E-score” value is reported as 0.234. With TGCTAACA the “PBM E-score” value was 0.245. With ATACACAT the “PBM E-score” value was 0.399. TCATTACA was tested, and the “PBM E-score” value was 0.439. In the case of AATACGCA, the “PBM E-score” value is reported as 0.385. For AACGTAAT, the “PBM E-score” value was 0.379. In the case of ATGTACCC, the “PBM E-score” value is reported as 0.148. In the case of AGACATGC, the “PBM E-score” value is reported as 0.171. In the case of ATGTAGTG, the “PBM E-score” value is reported as 0.332. With AGTGTATA the “PBM E-score” value was 0.114. With GCGCAAGA the “PBM E-score” value was -0.0432. With GTATAAGA the “PBM E-score” value was 0.116. For CGTGTACA, the “PBM E-score” value was 0.467. CGGTGCGA was tested, and the “PBM E-score” value was -0.141. For GGCCAGCC, the “PBM E-score” value was -0.192. For GTACATAA, the “PBM E-score” value was 0.377. With TGCACGAA the “PBM E-score” value was 0.122. In the case of TATCACGA, the “PBM E-score” value is reported as 0.00013. With ATCATGTG the “PBM E-score” value was 0.209. GGAATAGA was tested, and the “PBM E-score” value was -0.0449. In the case of TCACAACA, the “PBM E-score” value is reported as 0.324. For GCGTGTAC, the “PBM E-score” value was 0.427. For AGCAATCG, the “PBM E-score” value was 0.108. For AACATCTT, the “PBM E-score” value was -0.0095. ACATGCTG was tested, and the “PBM E-score” value was 0.377. In the case of CCGTGTCA, the “PBM E-score” value is reported as 0.351. In the case of TTACGTAA, the “PBM E-score” value is reported as 0.426. CAACGGTC was tested, and the “PBM E-score” value was -0.0538. In the case of ACCTTGGC, the “PBM E-score” value is reported as -0.242. With GCTACAAA the “PBM E-score” value was 0.0715. In the case of GGTTAACC, the “PBM E-score” value is reported as -0.142. ATGTTACC was tested, and the “PBM E-score” value was 0.317. In the case of ATCACGAT, the “PBM E-score” value is reported as -0.0443. For GACACGTC, the “PBM E-score” value was 0.2. GCGTTAAC was tested, and the “PBM E-score” value was 0.379. In the case of ATGATGTA, the “PBM E-score” value is reported as 0.358. TCTAAACA was tested, and the “PBM E-score” value was 0.228. In the case of ACTTACAT, the “PBM E-score” value is reported as 0.43. AAACCTTT was tested, and the “PBM E-score” value was -0.111. In the case of GACGCGGA, the “PBM E-score” value is reported as 0.0365. In the case of TTCATGAA, the “PBM E-score” value is reported as -0.00198. For AATTAGAA, the “PBM E-score” value was 0.0299. In the case of CTGCGTAA, the “PBM E-score” value is reported as 0.417. For CGCGGCCC, the “PBM E-score” value was -0.135. With GTCTTGTA the “PBM E-score” value was 0.306. In the case of CGCGTGTA, the “PBM E-score” value is reported as 0.458. For ACGGTCCC, the “PBM E-score” value was -0.356. With AAGTACAA the “PBM E-score” value was 0.199. For AATGTCAA, the “PBM E-score” value was 0.182. With GGGTGTAA the “PBM E-score” value was 0.342. In the case of ATACTGGA, the “PBM E-score” value is reported as 0.0598. With GAAAGTTC the “PBM E-score” value was -0.218. With CGCCAGAG the “PBM E-score” value was -0.305. With CATGTTTC the “PBM E-score” value was 0.333. For GCACGACC, the “PBM E-score” value was -0.188. For GCAGCTCA, the “PBM E-score” value was -0.181. For ATATTGGG, the “PBM E-score” value was -0.261. CCTCAGCG was tested, and the “PBM E-score” value was -0.255. With AGTGCCAC the “PBM E-score” value was -0.215. In the case of AACGCGTA, the “PBM E-score” value is reported as 0.359. In the case of TCGACTCA, the “PBM E-score” value is reported as 0.0619. For TTATCGAA, the “PBM E-score” value was 0.0652. In the case of ATGCTGCA, the “PBM E-score” value is reported as 0.0587. In the case of CACAGGTC, the “PBM E-score” value is reported as -0.101. In the case of CTACATTC, the “PBM E-score” value is reported as 0.0322. With AACCCTAC the “PBM E-score” value was -0.0838. With CGAATATA the “PBM E-score” value was -0.00331. With CCGGGGAG the “PBM E-score” value was -0.241. In the case of ACTAACCC, the “PBM E-score” value is reported as 0.0236. With AATGTAGG the “PBM E-score” value was 0.0581. With AAGTAGAG the “PBM E-score” value was 0.018. With GCCAATCC the “PBM E-score” value was -0.151. In the case of GCGTATAA, the “PBM E-score” value is reported as 0.337. In the case of CCTATGAA, the “PBM E-score” value is reported as -0.065. For GCCTGTTA, the “PBM E-score” value was 0.139. For ACGTGTGC, the “PBM E-score” value was 0.172. In the case of ACGCAAAC, the “PBM E-score” value is reported as 0.125. With GATGTCGA the “PBM E-score” value was 0.126. For TGATTAAA, the “PBM E-score” value was 0.133. GCTTAACC was tested, and the “PBM E-score” value was -0.00807. For ACATTACA, the “PBM E-score” value was 0.449. GATACGCA was tested, and the “PBM E-score” value was 0.144. In the case of CTCAGAGA, the “PBM E-score” value is reported as -0.0918. GTGATCAC was tested, and the “PBM E-score” value was -0.229. With GACACGAC the “PBM E-score” value was 0.394. In the case of ACGTAAGT, the “PBM E-score” value is reported as 0.216. In the case of GTTGTTGA, the “PBM E-score” value is reported as 0.259. With ACATGATA the “PBM E-score” value was 0.435. TTACCCAA was tested, and the “PBM E-score” value was 0.02. With GACTACAC the “PBM E-score” value was 0.362. For AAGTGCCG, the “PBM E-score” value was 0.00934. In the case of AACGCATG, the “PBM E-score” value is reported as 0.248. For GCTATTCA, the “PBM E-score” value was 0.0214. In the case of GGTCTATA, the “PBM E-score” value is reported as 0.121. CAGTGTAC was tested, and the “PBM E-score” value was 0.154. For ATCGCGTC, the “PBM E-score” value was 0.216. GAATGTCA was tested, and the “PBM E-score” value was 0.0786. For TACGCGTA, the “PBM E-score” value was 0.409. With ATAGACTG the “PBM E-score” value was -0.0652. With ATTAACCA the “PBM E-score” value was 0.0177. In the case of GTTTGACA, the “PBM E-score” value is reported as 0.303. CACACATA was tested, and the “PBM E-score” value was 0.214. With CACACGCA the “PBM E-score” value was 0.19. With CTACATGA the “PBM E-score” value was 0.421. With AAGCATGG the “PBM E-score” value was -0.112. In the case of AGCATGAA, the “PBM E-score” value is reported as 0.0173. CCTATGTA was tested, and the “PBM E-score” value was 0.433. AATGTGTC was tested, and the “PBM E-score” value was 0.0899. For GCCAGACA, the “PBM E-score” value was -0.163. For GTCTCCAC, the “PBM E-score” value was -0.178. For GCCGTGAA, the “PBM E-score” value was -0.197. TATTAAAA was tested, and the “PBM E-score” value was 0.24. In the case of AGTACATC, the “PBM E-score” value is reported as 0.233. For CTTCGGCA, the “PBM E-score” value was -0.198. For AACATGTT, the “PBM E-score” value was 0.46. In the case of TCTGTTAA, the “PBM E-score” value is reported as 0.331. ACACGTGA was tested, and the “PBM E-score” value was 0.318. With ATCACGCG the “PBM E-score” value was 0.144. With ACCAGGAC the “PBM E-score” value was 0.0306. With GGGCCAAA the “PBM E-score” value was -0.124. For GCCGTGTA, the “PBM E-score” value was 0.432. With ATACACGG the “PBM E-score” value was 0.445. GGCTTAAA was tested, and the “PBM E-score” value was -0.0594. CCCTTTAG was tested, and the “PBM E-score” value was -0.261. For AACATACT, the “PBM E-score” value was 0.255. ACGAGCCA was tested, and the “PBM E-score” value was 0.0562. In the case of AGACACAT, the “PBM E-score” value is reported as 0.128. For AATACATA, the “PBM E-score” value was 0.444. With ACACGCTG the “PBM E-score” value was 0.355. ATTGTACA was tested, and the “PBM E-score” value was 0.403. With TGTATTAA the “PBM E-score” value was 0.413. For CACATCCC, the “PBM E-score” value was -0.0137. CTGCGCGC was tested, and the “PBM E-score” value was -0.00351. For GCGTGGTA, the “PBM E-score” value was 0.0607. With ATAGGCAC the “PBM E-score” value was -0.216. With ATATTACC the “PBM E-score” value was 0.187. With AACACGAT the “PBM E-score” value was 0.439. With CCTAAGAG the “PBM E-score” value was -0.136.
